Reference: ChEMBL document CHEMBL4513216, “Probing the Open Global Health Chemical Diversity Library for Multistage-Active Starting Points for Next-Generation Antimalarials” (ACS Infect Dis, 2020)
Out of some 69,000 compounds screened, about 8,600 (12%) showed an effect of 50% or more. The full list was thinned out, with strong results kept by preference.

These compounds were tested on Plasmodium berghei (assay: Screen against P. berghei liver stage (PbLuc), transformed with Luciferase, at 10uM). Settings: tested at 10 uM.
Assay type: functional, HepG2
Work on `c1csc(CN2CCCn3cnc(COCC4CC4)c3C2)c1` yielded an INHIBITION of -1.55%. For `Cc1cc(C)c2nc(C)cc(C(=O)N3CC(O)CO3)c2c1` (centres undefined), the INHIBITION was 22.6%. In the case of `CN1CC2(CCN(C(=O)c3ccc(-n4cccn4)cc3Cl)C2)OC1=O` (centres undefined), the INHIBITION is reported as 32.5%. Work on `CN(CCc1ccncc1)C1CCCN(Cc2noc(C3CC3)n2)C1` (centres undefined) yielded an INHIBITION of 14.8%. For `O=C(NCCN1CCCCCC1=O)c1ccc(=O)[nH]n1`, the INHIBITION was 33.7%. With `Cc1n[nH]c(C2CN(C(=O)c3cc4c(s3)CCC4)CCO2)n1` (centres undefined) the INHIBITION was 0.914%. In the case of `CS(=O)(=O)c1cc(S(N)(=O)=O)ccc1NCC1CCCO1` (centres undefined), the INHIBITION is reported as 30%. Work on `O=C1CCC(C(=O)Nc2cnn(-c3ccccc3Cl)c2)N1` (centres undefined) yielded an INHIBITION of 19.7%. `CN1CCN(Cc2ccccc2CNC(=O)c2cc(Cl)ccc2F)CC1` gave an INHIBITION of 63.3%. Work on `Cc1cnc(NC(=O)c2ccc(C3CCCN3CC(C)C)s2)s1` (centres undefined) yielded an INHIBITION of 64%. `Cc1cc(CN(Cc2cccnc2)CC2CCCO2)on1` (centres undefined) was tested, and the INHIBITION was 48.2%. In the case of `OCc1cc2ccccc2nc1NCC1CCN(CC(F)(F)F)C1` (centres undefined), the INHIBITION is reported as 63.8%. `NS(=O)(=O)CCN1CCN(c2cc(F)ccc2F)CC1` showed an INHIBITION of -6.51%. `c1csc(CN(Cc2ccsc2)CC2CCCO2)n1` (centres undefined) gave an INHIBITION of -12.2%. `COc1cc(CNCc2c(C)nn(C)c2N(C)C)ccc1C` was tested, and the INHIBITION was 30.8%. `CC1(C(=O)N2CCOCC2)CN(Cc2c[nH]cn2)CCO1` (centres undefined) showed an INHIBITION of 39.7%. `CN1CCC(NC(=O)CC2CN(Cc3ccccc3)CCO2)CC1` (centres undefined) was tested, and the INHIBITION was 9.41%. In the case of `CC(C)CNC(=O)CN1CCCC(c2ccc(C(=O)O)cc2)C1` (centres undefined), the INHIBITION is reported as 33%. With `CCN(CC)C(C(=O)Nc1ccc2c(c1)CCC(=O)N2)c1ccccc1` (centres undefined) the INHIBITION was 56.8%. With `COCCc1noc(CN2CCN(c3ccc(OC)cc3)C(=O)C2C)n1` (centres undefined) the INHIBITION was 3.3%. For `Cc1nn(C)c(C)c1C1COCCN1C(=O)CCc1ccccc1` (centres undefined), the INHIBITION was 5.7%. For `Cn1cnc(S(=O)(=O)NCCCN2CCCC2=O)c1Cl`, the INHIBITION was 4.71%. In the case of `CCc1[nH]c2c(CNC(=O)C3CCN(C)C3)cc(C)cc2c1C` (centres undefined), the INHIBITION is reported as 14.9%. `Cc1ccsc1CN1CCc2nc3ccsc3c(=O)n2CC1` was tested, and the INHIBITION was 35.2%. `Cc1nc(CN2CCCC(Cn3cncn3)C2)nc2ccccc12` (centres undefined) was tested, and the INHIBITION was 29.95%. `CN1CCN(c2ncccc2CNc2ncccc2C#N)CC1` was tested, and the INHIBITION was -29.4%. `Cc1ccc(CN2CC[C@H](c3nc4cccc(C(N)=O)c4[nH]3)C2)cc1` was tested, and the INHIBITION was 59.2%. `O=C(NCC1(CO)CC1)NC(c1nccs1)C1CC1` (centres undefined) was tested, and the INHIBITION was -10.8%. `c1cnn(CC2CN(CC3CCCCC3)CCO2)c1` (centres undefined) showed an INHIBITION of -71.2%. `Cc1cc(CN(C)C(=O)NC(C)Cc2ccco2)no1` (centres undefined) was tested, and the INHIBITION was 34.2%. In the case of `CC(C)C(Sc1nncn1C1CC1)C(=O)NCc1cccnc1` (centres undefined), the INHIBITION is reported as -38%. For `CCC[C@H]1CN(C(=O)Cn2ccccc2=O)C[C@@H]1NS(C)(=O)=O`, the INHIBITION was 20.6%. `CN(C)CCOCC1CN(Cc2ccncc2)Cc2nnn(C)c21` (centres undefined) gave an INHIBITION of 3.58%. Compound `CNc1ccc(C2CN(c3nc(C)cc(C)n3)CCO2)nc1` (centres undefined) has an INHIBITION of -7.9%. `Cc1[nH]ncc1CCCNC(=O)N1CCOC(C)C1` (centres undefined) gave an INHIBITION of -1.95%. `O=C(c1cc[nH]n1)N1CCCC(c2cccc(-n3ccnc3)n2)C1` (centres undefined) was tested, and the INHIBITION was 14.4%. `COc1ccc(CN2CC[C@H](c3nc4cccc(C(N)=O)c4[nH]3)C2)cc1` gave an INHIBITION of 22.3%. For `O=S(=O)(c1ccccc1)N1C[C@@H]2COC[C@]2(COCC2CC2)C1`, the INHIBITION was 44.2%. Work on `Cn1c(CN2CCOC[C@H]2c2nc(C(C)(C)C)co2)nc2ccccc21` yielded an INHIBITION of 52%. With `CCc1n[nH]c(C2CN(C(=O)c3cscn3)CCO2)n1` (centres undefined) the INHIBITION was -23.9%. Work on `Cc1nc(-c2ccccc2)ccc1C(=O)N1CCn2c(C)nnc2C1` yielded an INHIBITION of -0.758%. `COc1cccc([C@H]2CN(C(=O)c3ccccc3)[C@@H]3CCCN[C@H]23)c1` was tested, and the INHIBITION was 55.6%. With `O=c1c2cccc(C(F)(F)F)c2ncn1C1CCNC1` (centres undefined) the INHIBITION was 53.6%. With `CCOCCN1CCN(Cc2nnc(C3CC3)o2)CC1C` (centres undefined) the INHIBITION was 74.2%. With `COc1ccc(S(=O)(=O)N2CCN(C)c3ncccc3C2)cc1` the INHIBITION was 42.1%. For `Cc1cc(C(=O)Nc2cccn(Cc3ccccc3)c2=O)no1`, the INHIBITION was -85.8%. `COCC(=O)N1CCC2(CC1)COc1ccccc1S(=O)(=O)N(C)C2` was tested, and the INHIBITION was 66.8%. Compound `COCCN1CCC2(CC1)CC(NC(=O)COC)c1ccccc1O2` (centres undefined) has an INHIBITION of -13.4%. For `CN(Cc1n[nH]c2c1CCC2)C(=O)CCc1cc2n(n1)CCNC2`, the INHIBITION was 46.3%. Compound `CC(C)n1cc(CN2CCCN(C(=O)COC3CCCC3)CC2)cn1` has an INHIBITION of 45.7%. Work on `Cc1cc(C)n(CC2CCCN2C(=O)c2ccc3c(c2)OCO3)n1` (centres undefined) yielded an INHIBITION of 52.1%. In the case of `O=C(c1cn(CC(=O)N2CCCC2)c2ccccc12)C1CC1`, the INHIBITION is reported as 71.7%. `COC(=O)C(NC(=O)c1cc(C)ccc1C)c1cccnc1` (centres undefined) showed an INHIBITION of 32.2%. For `Fc1ccccc1CN1CCCC2(CCN(c3ncccn3)CC2)C1`, the INHIBITION was 30.3%. Work on `COCCN1CCC(CNC(=O)C2(c3cc(C)cc(C)c3)CC2)CC1` yielded an INHIBITION of 26.5%. `Cc1nn(C)c(Cl)c1C1CCCN1C(=O)c1ccc(O)nc1` (centres undefined) showed an INHIBITION of 48.1%. For `CCC(CC)(CNC(=O)OC(C)(C)C)NC(=O)C1CC1`, the INHIBITION was -120%. In the case of `O=C(c1cc(-n2cccn2)ccc1Cl)N1CCC(N2CCCC2=O)CC1`, the INHIBITION is reported as 18.5%. For `COc1ccc(C(=O)Nc2cccc(C(N)=O)c2)c(OC)n1`, the INHIBITION was -26.1%. `c1ccc2sc(NCC3(N4CCOCC4)CCSC3)nc2c1` (centres undefined) gave an INHIBITION of 18.3%. `Cc1nn(C)cc1CN1CCCC(n2c(=O)oc3ccc(Cl)cc32)C1` (centres undefined) gave an INHIBITION of 36%. `COCCN1CCC(CNC(=O)C2(c3cccc(Cl)c3)CC2)C1` (centres undefined) showed an INHIBITION of 30.6%. `CC(C)(NC(=O)c1ccc(-c2ccccc2F)s1)C(N)=O` showed an INHIBITION of -29%. `Cc1cccc(OCCN2CCN(Cc3noc(C)n3)CC2)c1` showed an INHIBITION of 30.6%. Compound `Cc1ccc(N2CCC3(CCCN3Cc3ccn(C)n3)CC2)nn1` has an INHIBITION of 53.9%. In the case of `O=C(Cc1ccsc1)N1C[C@@H]2COC[C@]2(COCc2cccnc2)C1`, the INHIBITION is reported as 30.3%. In the case of `Cc1nc(NC(=O)NCc2cccnc2NCCN(C)C)sc1C`, the INHIBITION is reported as 37.7%. For `O=C(NCc1ccnc(OCC2CC2)c1)C1Cc2ccccc2O1` (centres undefined), the INHIBITION was -39.6%. For `O=C(NCCCc1nc(=O)[nH][nH]1)Nc1cccc(F)c1`, the INHIBITION was 48%. Compound `CC(C)c1noc(C(C)N2CCN(Cc3cccnc3)CC2)n1` (centres undefined) has an INHIBITION of 15.5%. Work on `Cc1ccc(C(=O)N2CCC3(CC2)CC(c2cnn(C)c2)CO3)cn1` (centres undefined) yielded an INHIBITION of 39.2%. `Cc1cc(C(=O)N2CCc3nc(N4CCCC4)nc(C)c3CC2)c(C)o1` showed an INHIBITION of 67.5%. For `CC(O)CN(Cc1cccc(C(N)=O)c1)c1ccccc1` (centres undefined), the INHIBITION was 28.9%. Compound `CN(Cc1ccncc1)C1CC2(CCN(c3ncc(F)cn3)CC2)C1` has an INHIBITION of 55.5%. `Cc1nn(-c2ccccc2)cc1C(=O)N1CCCN2CCCC2C1` (centres undefined) showed an INHIBITION of 51.3%. `CCCN(Cc1cnc2ccccc2n1)Cc1ccccc1OC` was tested, and the INHIBITION was 61.9%. Work on `CN(C)C(=O)CC1CC2(CCN(c3ncccn3)CC2)c2ccccc21` (centres undefined) yielded an INHIBITION of 38.5%. In the case of `CN1C(=O)CC(c2cnn(C)c2)C12CCN(C(=O)c1ccncc1)CC2` (centres undefined), the INHIBITION is reported as 42.7%. In the case of `NC(=O)CN1CCC(c2csc(Nc3cnccn3)n2)CC1`, the INHIBITION is reported as 33.8%. `Cc1cnc(-c2nc(C3CCN(Cc4ccccc4O)CC3)no2)cn1` was tested, and the INHIBITION was 23.7%. Compound `CN(C)c1cc(CNC(=O)c2ccc(O)nc2)ccn1` has an INHIBITION of 9.64%. Compound `COc1c(F)cc(-c2cccc3c2OC(CN)C3)cc1F` (centres undefined) has an INHIBITION of 27.6%. `Cc1noc(C)c1CN1CC[C@H]2OCC[C@@]2(C(=O)N2CCOCC2)C1` gave an INHIBITION of 47.4%. Compound `CNC(=O)CN1CC[C@H]2CN(C(=O)c3ccccc3C)C[C@H]2C1` has an INHIBITION of -28%. For `CCc1cccc(OCC(=O)NC(C)c2nnc3n2CCC3)c1` (centres undefined), the INHIBITION was -27.8%. Compound `CC(C)(C)c1coc([C@@H]2COCCN2Cc2ncc[nH]2)n1` has an INHIBITION of 20.9%. Compound `COc1ncccc1NC(=O)N(Cc1ccco1)C1CC1` has an INHIBITION of -18%. `Cc1cnc(CN(C)C2CCN(Cc3cnc(C)s3)C2)o1` (centres undefined) gave an INHIBITION of 23.1%. For `COCC1N(C(=O)c2ccc3c(c2)OCCCO3)C2CCC1(O)CC2` (centres undefined), the INHIBITION was -35.3%. In the case of `O=C(CCNS(=O)(=O)c1ccccc1)N1CCOC(c2ccccc2)C1` (centres undefined), the INHIBITION is reported as -74.1%. `Cc1cc(CC(C)NC(=O)COc2ccc(F)cc2F)[nH]n1` (centres undefined) gave an INHIBITION of 40.6%. With `CNc1nc2cn(CCc3ccc(C)cc3)c(=O)c-2c[nH]1` the INHIBITION was 3.52%. `CC(C)CS(=O)(=O)CC(=O)N1CCCC1c1noc(C2CC2)n1` (centres undefined) gave an INHIBITION of 29%. `CCCN1CCCC1c1ccc(C(=O)N2CCOCC2)s1` (centres undefined) gave an INHIBITION of 42.1%. `CNC(=O)C1(Cc2cc(C(C)C)no2)CCN(Cc2cccnc2)C1` (centres undefined) showed an INHIBITION of 13.125%. With `Cc1cc(C(=O)N2CCN(c3nc4c(C(C)C)cccc4s3)CC2)no1` the INHIBITION was 90.4%. `O=C(c1c[nH]c(=O)[nH]1)N1CCCC2(CCC(=O)N(C3CCCC3)C2)C1` (centres undefined) was tested, and the INHIBITION was 37.7%. Work on `Cn1cccc1C(=O)NC(C)(C(N)=O)c1cccc(C(F)(F)F)c1` (centres undefined) yielded an INHIBITION of 61.1%. For `O=C(O)c1cc(S(=O)(=O)Nc2cc(F)cc(F)c2)cc2c1OCCO2`, the INHIBITION was 40%. With `Cn1ncc2c(=O)[nH]c(CN3CCCc4cc(F)ccc43)nc21` the INHIBITION was 31.7%. `Cc1noc(C)c1CNC(=O)N1CCC(CO)CC1` showed an INHIBITION of 11.8%. For `Cn1c(N)c2c(=O)n(C)c(-c3ccc(Cl)cc3)cc2c(C#N)c1=O`, the INHIBITION was -26.3%. Work on `Cc1cnn(CC2CCCN2Cc2cc(=O)n3ccccc3n2)c1` (centres undefined) yielded an INHIBITION of 28.3%. In the case of `CCC(Nc1ccc(Oc2ccc(C#N)cc2OC)cc1)C(N)=O` (centres undefined), the INHIBITION is reported as 73.1%. `Cc1cccc(CNc2cc(C3CCCNC3)ccn2)n1` (centres undefined) gave an INHIBITION of 50.45%. Compound `CCc1[nH]ncc1C(=O)N1CCCC(n2cc(C)cn2)C1` (centres undefined) has an INHIBITION of -12.2%. `COc1ccc(-n2nc(C)c(C(C)=O)c2C)cc1C(N)=O` was tested, and the INHIBITION was -17.5%. `COCCO[C@H]1CCN(Cc2cccnc2)[C@H]1Cc1cccnc1` gave an INHIBITION of -31%. `OCc1ccc(CN2CCC(n3cc(-c4ccc(F)cc4)nn3)CC2)o1` was tested, and the INHIBITION was -0.529%.
